Source: PubChem BioAssay AID1159580 (chemical genetic matrix, 2015)
“And” between values parts separate entries of the source, which are not always exact repeats. Equal entries are not always repeated. The whole screen tested about 5,500 compounds, of which about 2,000 (36%) were called active. About 18% were inconclusive and are not listed. No stated cut-off is given here; in the data, active means normalized growth mostly below about 0.91 (no sharp cut-off); inconclusive means no clear call, values can overlap the other calls; inactive means mostly above about 0.92. The list shows a part of the results.

Assay: chemical genetic growth profiling, strain panel (AID 1159580);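 further: tested at 20 µM; growth read once vehicle control cultures reached saturation at 30 °C; 1 = growth at the plate median or of vehicle wells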
Conditions: growth OD

Measured: normalized growth

O=C(O)CC[N+](=O)[O-]
inactive: S. cerevisiae deletion strains, locus YJR075W, strain HOC1, stronger effect = lower value 0.987 | S. cerevisiae deletion strains, locus YKL009W, strain mrt4, stronger effect = lower value 0.971 | S. cerevisiae deletion strains, locus YKL068W, stronger effect = lower value 0.978 | S. cerevisiae deletion strains, locus YKL085W, strain MDH1 (second series), stronger effect = lower value 1.01 | S. cerevisiae deletion strains, locus YKL085W, strain MDH1, stronger effect = lower value 1.01 | S. cerevisiae deletion strains, locus YKL160W, strain elf1, stronger effect = lower value 1 | S. cerevisiae deletion strains, locus YKL190W, strain CNB1, stronger effect = lower value 0.986 | S. cerevisiae deletion strains, locus YKR001C, strain vps1, stronger effect = lower value 0.982 | S. cerevisiae deletion strains, locus YKR026C, strain gcn3, stronger effect = lower value 1 | S. cerevisiae deletion strains, locus YKR091W, strain srl3, stronger effect = lower value 0.993 | S. cerevisiae deletion strains, locus YLL001W, strain dnm1, stronger effect = lower value 0.981 | S. cerevisiae deletion strains, locus YLL026W, stronger effect = lower value 1.01 | S. cerevisiae deletion strains, locus YLL041C, strain sdh2, stronger effect = lower value 1 | S. cerevisiae deletion strains, locus YLR027C, strain aat2, stronger effect = lower value 1.01 | S. cerevisiae deletion strains, locus YLR039C, strain RIC1, stronger effect = lower value 0.903 | S. cerevisiae deletion strains, locus YLR058C, strain SHM2, stronger effect = lower value 0.991 | S. cerevisiae deletion strains, locus YLR102C, strain apc9, stronger effect = lower value 0.979 | S. cerevisiae deletion strains, locus YLR113W, strain HOG1, stronger effect = lower value 1.02 | S. cerevisiae deletion strains, locus YLR221C, strain rsa3, stronger effect = lower value 1.03 | S. cerevisiae deletion strains, locus YLR258W, strain gsy2, stronger effect = lower value 1.03 | S. cerevisiae deletion strains, locus YLR262C, strain YPT6 (second series), stronger effect = lower value 0.989 | S. cerevisiae deletion strains, locus YLR262C, strain YPT6, stronger effect = lower value 0.908 | S. cerevisiae deletion strains, locus YLR268W, strain sec22, stronger effect = lower value 0.988 | S. cerevisiae deletion strains, locus YLR320W, strain mms22, stronger effect = lower value 1.03 | S. cerevisiae deletion strains, locus YLR330W, strain CHS5, stronger effect = lower value 0.982 | S. cerevisiae deletion strains, locus YLR342W, strain FKS1 (second series), stronger effect = lower value 0.998 | S. cerevisiae deletion strains, locus YLR342W, strain FKS1, stronger effect = lower value 1.01 | S. cerevisiae deletion strains, locus YLR357W, strain rsc2, stronger effect = lower value 0.993 | S. cerevisiae deletion strains, locus YLR370C, strain arc18, stronger effect = lower value 1 | S. cerevisiae deletion strains, locus YLR371W, strain rom2, stronger effect = lower value 0.969 | S. cerevisiae deletion strains, locus YLR384C, strain iki3, stronger effect = lower value 0.988 | S. cerevisiae deletion strains, locus YLR418C, strain cdc73, stronger effect = lower value 1 | S. cerevisiae deletion strains, locus YML016C, strain PPZ1, stronger effect = lower value 0.993 | S. cerevisiae deletion strains, locus YML032C, strain rad52, stronger effect = lower value 0.973 | S. cerevisiae deletion strains, locus YML120C, strain ndi1, stronger effect = lower value 0.999 | S. cerevisiae deletion strains, locus YML124C, strain tub3, stronger effect = lower value 0.98 | S. cerevisiae deletion strains, locus YMR058W, strain fet3, stronger effect = lower value 1.03 | S. cerevisiae deletion strains, locus YMR078C, strain ctf18, stronger effect = lower value 0.976 | S. cerevisiae deletion strains, locus YMR125W, strain sto1, stronger effect = lower value 0.988 | S. cerevisiae deletion strains, locus YMR129W, stronger effect = lower value 0.996 | S. cerevisiae deletion strains, locus YMR205C, strain PFK2, stronger effect = lower value 0.983 | S. cerevisiae deletion strains, locus YMR223W, strain ubp8, stronger effect = lower value 0.977 | S. cerevisiae deletion strains, locus YMR231W, strain pep5, stronger effect = lower value 0.986 | S. cerevisiae deletion strains, locus YMR263W, strain SAP30, stronger effect = lower value 0.985 and 1 | S. cerevisiae deletion strains, locus YMR307W, strain GAS1, stronger effect = lower value 0.924 | S. cerevisiae deletion strains, locus YNL067W, strain RPL9B, stronger effect = lower value 0.991 | S. cerevisiae deletion strains, locus YNL071W, strain lat1, stronger effect = lower value 1.01 | S. cerevisiae deletion strains, locus YNL128W, strain TEP1, stronger effect = lower value 0.981 | S. cerevisiae deletion strains, locus YNL153C, strain GIM3, stronger effect = lower value 0.994 | S. cerevisiae deletion strains, locus YNL175C, strain NOP13, stronger effect = lower value 0.992 | S. cerevisiae deletion strains, locus YNL183C, strain NPR1, stronger effect = lower value 0.953 | S. cerevisiae deletion strains, locus YNL197C, strain WHI3, stronger effect = lower value 1.01 | S. cerevisiae deletion strains, locus YNL209W, strain ssb2, stronger effect = lower value 1.01 | S. cerevisiae deletion strains, locus YNL224C, strain SQS1, stronger effect = lower value 0.992 | S. cerevisiae deletion strains, locus YNL233W, strain BNI4, stronger effect = lower value 1 | S. cerevisiae deletion strains, locus YNL248C, strain rpa49, stronger effect = lower value 0.996 | S. cerevisiae deletion strains, locus YNL250W, strain rad50, stronger effect = lower value 0.978 | S. cerevisiae deletion strains, locus YNL271C, strain bni1, stronger effect = lower value 0.974 | S. cerevisiae deletion strains, locus YNL298W, strain CLA4, stronger effect = lower value 0.98 | S. cerevisiae deletion strains, locus YNL307C, strain MCK1, stronger effect = lower value 0.982 | S. cerevisiae deletion strains, locus YNL322C, strain KRE1 (second series), stronger effect = lower value 0.989 | S. cerevisiae deletion strains, locus YNL322C, strain KRE1, stronger effect = lower value 0.987 and 1.01 | S. cerevisiae deletion strains, locus YNR049C, strain mso1, stronger effect = lower value 1 | S. cerevisiae deletion strains, locus YNR052C, strain pop2, stronger effect = lower value 0.979 | S. cerevisiae deletion strains, locus YOL006C, strain TOP1, stronger effect = lower value 1.01 | S. cerevisiae deletion strains, locus YOL012C, strain htz1 0.756 | S. cerevisiae deletion strains, locus YOL147C, strain pex11, stronger effect = lower value 0.985 | S. cerevisiae deletion strains, locus YOR001W, strain rrp6, stronger effect = lower value 1.03 | S. cerevisiae deletion strains, locus YOR061W, strain CKA2, stronger effect = lower value 0.992 | S. cerevisiae deletion strains, locus YOR069W, strain VPS5, stronger effect = lower value 0.99 | S. cerevisiae deletion strains, locus YOR070C, strain gyp1, stronger effect = lower value 0.999 | S. cerevisiae deletion strains, locus YOR080W, strain dia2, stronger effect = lower value 1 | S. cerevisiae deletion strains, locus YOR083W, strain WHI5 (second series), stronger effect = lower value 0.995 | S. cerevisiae deletion strains, locus YOR083W, strain WHI5, stronger effect = lower value 0.999 | S. cerevisiae deletion strains, locus YOR106W, strain vam3, stronger effect = lower value 0.99 | S. cerevisiae deletion strains, locus YOR136W, strain idh2, stronger effect = lower value 0.986 | S. cerevisiae deletion strains, locus YOR144C, strain elg1, stronger effect = lower value 0.97 | S. cerevisiae deletion strains, locus YOR184W, strain ser1, stronger effect = lower value 0.968 | S. cerevisiae deletion strains, locus YOR231W, strain MKK1, stronger effect = lower value 0.971 | S. cerevisiae deletion strains, locus YOR265W, strain rbl2, stronger effect = lower value 0.997 | S. cerevisiae deletion strains, locus YOR270C, strain vph1, stronger effect = lower value 1.04 | S. cerevisiae deletion strains, locus YOR290C, strain snf2, stronger effect = lower value 0.982 | S. cerevisiae deletion strains, locus YOR316C, strain cot1, stronger effect = lower value 0.989 | S. cerevisiae deletion strains, locus YPL051W, strain arl3, stronger effect = lower value 1.03 | S. cerevisiae deletion strains, locus YPL055C, strain LGE1, stronger effect = lower value 0.972 and 1.02 | S. cerevisiae deletion strains, locus YPL078C, strain atp4, stronger effect = lower value 0.981 | S. cerevisiae deletion strains, locus YPL106C, strain sse1, stronger effect = lower value 1.04 | S. cerevisiae deletion strains, locus YPL240C, strain hsp82, stronger effect = lower value 1.01 | S. cerevisiae deletion strains, locus YPL241C, strain CIN2, stronger effect = lower value 0.941 | S. cerevisiae deletion strains, locus YPL256C, strain CLN2, stronger effect = lower value 0.991 | S. cerevisiae deletion strains, locus YPR119W, strain clb2, stronger effect = lower value 0.993 | S. cerevisiae deletion strains, locus YPR141C, strain kar3, stronger effect = lower value 0.979 | S. cerevisiae deletion strains, locus YPR163C, strain tif3, stronger effect = lower value 0.986 | S. cerevisiae deletion strains, locus YPR167C, strain met16, stronger effect = lower value 0.996 | S. cerevisiae deletion strains, strain wtn01, stronger effect = lower value 1.01 | S. cerevisiae strains, strain wild type, stronger effect = lower value 0.999
